Test [1] is described as follows: inhibitors of TNFa-induced NFkB p65 translocation, primary screen, imaging, HUVEC, MLSMR starter and 10KST1 sets (AID 438;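 active = inhibition above 20% together with a positive visual image hit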;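 note: compound added about 3h40 before a 20 min TNFalpha stimulation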;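 for inhibition: signal is the nuclear over cytoplasmic p65 intensity ratio per well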). To be noted: HUVEC TNFa-induced p65 nuclear translocation; cell count: measured here: nuclei count (cytotoxicity indicator), at 2.08 µM; inhibition: at 2 µM, stronger effect = higher value, 0% TNFa-plus-vehicle, 100% no-TNFa wells.
Test [2] in a line: inhibitors of mutant huntingtin aggregation, primary screen, imaging, exon1htt(103Q)mCFP cells, high-content imaging (AID 483).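 For nuclei count: percent of the per-plate median nuclei count of sample wells.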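 Note: compound exposure lasted 3 days before fixation.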 To be noted: exon1htt(103Q)mCFP cell line, aggregate imaging, at 2 µM; inhibition of aggregation: stronger effect = higher value; nuclei count: measured here: cell count, toxicity.
Test [3] can be described thus: inhibitors of E-selectin induction by TNFa, primary screen, imaging, HUVEC, immunofluorescence, MLSMR starter and 10KST1 sets (AID 487;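 active = visually confirmed hit in the image check and inhibition above 20%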;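 for inhibition: signal is fraction of cell area covered by stained E-selectin grains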;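 for nuclei count: 100% = median nuclei count of all wells on the same plate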). To be noted: HUVEC TNFalpha-induced E-selectin immunofluorescence imaging, at 2 µM; inhibition: stronger effect = higher value; nuclei count: measured here: cell number, toxicity.
In test [4] the target is Voltage-gated potassium channel subunit beta-2 (Rattus norvegicus) (UniProt P62483). Nature of the test: KvBeta enzyme negative modulators, primary screen, biochemical, NADPH fluorescence (AID 622;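 active = fluorescence slope higher than the sample average by over 3 SD, cut at about -0.22 in these data, passing the limit was not always enough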;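 note: slope of raw intensity against log time taken from 70 to 1610 s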). To be noted: recombinant KvBeta, 4-cyanobenzaldehyde reduction, at 10 µM, stronger effect = higher value.
The target is the same in test [5]. Nature of the test: KvBeta positive modulators, primary screen, biochemical, NADPH fluorescence (AID 623;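 active = NADPH fluorescence slope more negative than the mean of all samples by about 3 SD, 99.7% confidence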;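 note: fluorescence intensity change per second fitted from 20 to 320 s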). The settings on record: Recombinant KvBeta, NADPH fluorescence decrease slope, 10 min; at 10 µM; stronger effect = lower value.
The target in test [6] is Alpha-2C adrenergic receptor (Homo sapiens) (UniProt P18825). The experiment in a line: modulators of alpha2C/GIRK thallium flux, primary screen, cell-based, HEK293 alpha2C/GIRK1/2 (AID 624;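 active = fluorescence slope after compound addition differing from the mean of all screened samples at 99.7% confidence, in either direction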;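 note: slope of fluorescence ratio to pre-addition baseline per second over 15 to 24 s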). The settings on record: thallium flux BTC fluorescence, at 10 µM, actives lie on both sides.
Test [7] can be described thus: inhibitors of Sendai virus-induced IRF3 signaling, primary screen, TLR/RLR signaling modifier project, cell-based, Sendai virus stimulus, luciferase, 10K MLSCN set (AID 602276;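 active = inhibition at or above 50% at 10 µM; inactive = inhibition below 50%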;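 note: firefly luciferase from ISG56 promoter only with Renilla not read in this screen; 0% = Sendai virus plus DMSO and 100% = medium plus DMSO without virus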). The settings on record: HEK293 RL24 IRF3 luciferase reporter, at 10 µM, stronger effect = higher value.
Test [8] is described as follows: inhibitors of poly I:C-induced TLR3 signaling, primary screen, cell-based, poly I:C stimulus, luciferase, 10K MLSCN set (AID 602277;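 active = inhibition of the reporter signal at or above 50%; inactive = inhibition below 50%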). To be noted: HEK293-TLR3 RL24 IRF3 luciferase reporter, at 10 µM, stronger effect = higher value. (In general: In a reporter assay the amount or activity of a reporter protein is the signal.)

The source made the active and inactive calls.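 Rule for the calls, unless noted: active = visual image review flags a hit and inhibition of aggregation exceeds 20%; inconclusive = visual hit but inhibition at or below 20%; inactive = no hit on visual image review.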

Chain of Voltage-gated potassium channel subunit beta-2 (Rattus norvegicus) (P62483 whole entry, looked up): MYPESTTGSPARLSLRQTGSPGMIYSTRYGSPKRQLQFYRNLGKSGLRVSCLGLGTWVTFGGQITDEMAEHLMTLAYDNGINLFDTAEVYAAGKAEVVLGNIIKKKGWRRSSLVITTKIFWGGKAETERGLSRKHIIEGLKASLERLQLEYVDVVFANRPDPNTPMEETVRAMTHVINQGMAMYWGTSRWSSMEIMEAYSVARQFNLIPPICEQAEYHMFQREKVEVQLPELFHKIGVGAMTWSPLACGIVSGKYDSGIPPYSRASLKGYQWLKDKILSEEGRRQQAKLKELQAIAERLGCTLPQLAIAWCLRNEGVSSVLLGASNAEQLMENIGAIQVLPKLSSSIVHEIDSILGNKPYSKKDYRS
Chain of Alpha-2C adrenergic receptor (Homo sapiens) (P18825 whole entry, looked up): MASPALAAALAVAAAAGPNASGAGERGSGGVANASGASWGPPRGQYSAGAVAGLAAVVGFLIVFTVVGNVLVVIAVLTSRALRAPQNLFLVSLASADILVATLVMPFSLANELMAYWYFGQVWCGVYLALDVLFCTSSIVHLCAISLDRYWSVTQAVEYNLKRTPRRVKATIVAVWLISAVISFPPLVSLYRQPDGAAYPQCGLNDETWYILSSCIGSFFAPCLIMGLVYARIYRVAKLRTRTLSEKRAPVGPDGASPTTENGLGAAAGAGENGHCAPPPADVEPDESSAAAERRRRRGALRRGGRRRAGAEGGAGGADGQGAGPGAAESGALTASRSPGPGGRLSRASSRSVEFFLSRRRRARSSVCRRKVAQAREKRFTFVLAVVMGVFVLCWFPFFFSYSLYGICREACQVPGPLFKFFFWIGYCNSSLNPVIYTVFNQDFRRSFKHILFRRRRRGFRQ

What is called inhibition is the change of the read-out against control, counted positive when it falls. With `CCCc1nnc2n1N=C(c1ccc(-c3cc(Cl)ccc3Cl)o1)CS2`, the cell count in test [1] stood at 248. Besides, the inhibition is 6.2% (inactive) in test [1], 17.1% (inactive) in test [3], 8.08% (inactive) in test [7] and 29.1% (inactive) in test [8]. Besides, in test [2], the inhibition of aggregation is 4.8% (inactive). For the same molecule, the nuclei count came out at 100% in test [2] and 89% in test [3]. In test [4], the fluorescence slope is -0.447 (inactive). Also, the NADPH fluorescence slope in test [5] is -5.1e-05 (inactive). The slope in test [6] was 0.00311 (inactive).
Regarding `CCCCS(=O)(=O)NC1=NCN(C2CCN(Cc3ccccc3)CC2)CN1`, in test [1], the cell count came to 378. Further, the inhibition is -2.1% (inactive) in test [1], -23.1% (inactive) in test [3], 4.05% (inactive) in test [7] and 18.7% (inactive) in test [8]. Also, the inhibition of aggregation in test [2] is 17.7% (inactive). Also, the nuclei count stood at 97.1% in test [2] and 113% in test [3]. Further, in test [4], the fluorescence slope is -0.572 (inactive). Moreover, the NADPH fluorescence slope in test [5] is -9.6e-05 (inactive). Further, in test [6], the slope is 0.00667 (inactive).
On to `Cc1cc(C)n(-c2nc3sc4c(c3c3nnc(SCC(N)=O)n23)CC(C)(C)OC4)n1`, for which, in test [1], the cell count is 368. Also, the inhibition in test [1] was 6.9% (inactive); in test [3] it was -4.5% (inactive); in test [7] it was 6.12% (inactive); in test [8], 10.9% (inactive). Further, in test [2], the inhibition of aggregation was -7.7% (inactive). Moreover, the nuclei count was 88.2% in test [2] and 116% in test [3]. Also, in test [4], the fluorescence slope was -0.318 (inactive). Moreover, the NADPH fluorescence slope in test [5] is 3.6e-06 (inactive). In addition, the slope in test [6] was 0.00476 (inactive).
In the case of `CCCCCOc1ccc(C2NC(=O)NC2=O)cc1` (centres undefined), the cell count in test [1] worked out at 804. For the same molecule, the inhibition was -5.5% (inactive) in test [1], -50.9% (inactive) in test [3], -12.1% (inactive) in test [7] and -2.6% (inactive) in test [8]. Moreover, in test [2], the inhibition of aggregation is -5.5% (inactive). The nuclei count was 107% in test [2] and 121% in test [3]. Further, the fluorescence slope in test [4] was -0.561 (inactive). Besides, the NADPH fluorescence slope in test [5] is -4.1e-05 (inactive). In addition, in test [6], the slope was 0.00708 (inactive).
As for `O=C(CS(=O)(=O)c1cn(Cc2ccc(Cl)cc2)c2ccccc12)N1CCCC1`, in test [1], the cell count was 654. The inhibition in test [1] is -3.9% (inactive); in test [3], 13.5% (inactive); in test [7] it was 15.4% (inactive); in test [8], 34% (inactive). Also, the inhibition of aggregation in test [2] is -11.8% (inactive). The values for the nuclei count in test [2] and in test [3] were 116% and 111%, respectively. The fluorescence slope in test [4] is -0.538 (inactive). For the same molecule, the NADPH fluorescence slope in test [5] was -3.5e-05 (inactive). Besides, the slope in test [6] is 0.00627 (inactive).
With `CCOC(=O)N1CCN(CCC(=O)c2ccc(Cl)cc2)CC1`, in test [1], the cell count stood at 533. Further, the inhibition in test [1] is -10.6% (inactive); in test [3], -30.8% (inactive); in test [7], 2.5% (inactive); in test [8], 2.89% (inactive). The inhibition of aggregation in test [2] was -1.1% (inactive). In addition, the nuclei count in test [2] came to 116%; in test [3] it was 69.7%. The fluorescence slope in test [4] was -0.611 (inactive). The NADPH fluorescence slope in test [5] was -3.9e-05 (inactive). Also, the slope in test [6] was 0.00547 (inactive).
Regarding `O=C(COc1cccc(Oc2ccccc2)c1)Nc1ncccn1`, the cell count in test [1] worked out at 739. Further, the inhibition is 3.1% (inactive) in test [1], -25.1% (inactive) in test [3], 4.77% (inactive) in test [7] and 4.74% (inactive) in test [8]. For the same molecule, the inhibition of aggregation in test [2] is 12.8% (inactive). The nuclei count turned out to be 103% in test [2] and 111% in test [3]. Moreover, the fluorescence slope in test [4] is -0.609 (inactive). The NADPH fluorescence slope in test [5] is -1.1e-05 (inactive). Also, the slope in test [6] was 0.00604 (inactive).
As for `CCN(CC)S(=O)(=O)N1CCC(C(=O)NC2CCCc3ccccc32)CC1` (centres undefined), in test [1], the cell count is 690. For the same molecule, the inhibition in test [1] was 5.7% (inactive); in test [3], -8.8% (inactive); in test [7], -11.5% (inactive); in test [8], -8.15% (inactive). Moreover, the inhibition of aggregation in test [2] is -6.5% (inactive). Also, the figures for the nuclei count in test [2] and in test [3] were 95% and 116%, respectively. Moreover, in test [4], the fluorescence slope was -0.49 (inactive). Moreover, in test [5], the NADPH fluorescence slope is 8.8e-05 (inactive). In test [6], the slope is 0.00498 (inactive).
For the molecule `O=C(NC1CCCC1)c1ccc2nc[nH]c2c1`, in test [1], the cell count amounted to 427. For the same molecule, the inhibition in test [1] is 10.2% (inactive); in test [3], -41.4% (inactive); in test [7], 9.91% (inactive); in test [8] it was 13.1% (inactive). Besides, the inhibition of aggregation in test [2] was 0.8% (inactive). For the same molecule, the nuclei count amounted to 101% in test [2] and 114% in test [3]. Also, in test [4], the fluorescence slope was -0.62 (inactive). Also, the NADPH fluorescence slope in test [5] was -3.9e-06 (inactive). Also, in test [6], the slope is 0.00786 (inactive).
For the molecule `COc1ccc(Cn2nnnc2C(c2cccnc2)N2CCN(c3ccc(O)cc3)CC2)cc1` (centres undefined), the cell count in test [1] stood at 682. Also, the inhibition in test [1] is -7.2% (inactive); in test [3] it was -51.9% (inactive); in test [7], 15% (inactive); in test [8] it was 21.3% (inactive). For the same molecule, the inhibition of aggregation in test [2] was -1.9% (inactive). The nuclei count is 92.7% in test [2] and 117% in test [3]. For the same molecule, the fluorescence slope in test [4] was -0.514 (inactive). Besides, the NADPH fluorescence slope in test [5] is -5.3e-05 (inactive). Further, the slope in test [6] is 0.00403 (inactive).
`COc1ccc(C(=O)NCc2nnc(SCC(=O)Nc3cc(C)cc(C)c3)o2)cc1OC`: the cell count in test [1] amounted to 611. The inhibition in test [1] was -14.4% (inactive); in test [3], -100% (inactive); in test [7], 9% (inactive); in test [8], 9.85% (inactive). The inhibition of aggregation in test [2] is 14% (inactive). Besides, the nuclei count in test [2] was found to be 76.5%; in test [3] it was 115%. In test [4], the fluorescence slope was -0.272 (inactive). Besides, the NADPH fluorescence slope in test [5] was -1e-05 (inactive). Further, the slope in test [6] was 0.00582 (inactive).
As to `CCCCSc1cc(C)nc2ncnn12`, the cell count in test [1] was 416. Besides, the inhibition in test [1] was -4% (inactive); in test [3], 12.1% (inactive); in test [7], -10.9% (inactive); in test [8] it was 9.98% (inactive). Moreover, the inhibition of aggregation in test [2] is -3.2% (inactive). Further, the nuclei count in test [2] was 117%; in test [3], 119%. Besides, the fluorescence slope in test [4] is -0.492 (inactive). The NADPH fluorescence slope in test [5] was 3.1e-05 (inactive). In addition, the slope in test [6] was 0.00349 (inactive).
As to `COc1cccc(-c2csc3nnc(SCC(=O)c4ccc(NC(C)=O)cc4)n23)c1`, in test [1], the cell count amounted to 452. The inhibition in test [1] was 0% (inactive); in test [3], -116% (inactive); in test [7], 8.19% (inactive); in test [8], 17.5% (inactive). Moreover, the inhibition of aggregation in test [2] is 21.2% (inactive). Besides, the nuclei count in test [2] was determined as 106%; in test [3], 176%. Besides, the fluorescence slope in test [4] was -0.47 (inactive). The NADPH fluorescence slope in test [5] is 0.000104 (inactive). Besides, the slope in test [6] is 0.00779 (inactive).
In the case of `CCOC(=O)c1cccnc1SCC(=O)NC(C)CC` (centres undefined), the cell count in test [1] came out at 689. Also, the inhibition is -22.4% (inactive) in test [1], -54.6% (inactive) in test [3], 7.9% (inactive) in test [7] and 17.7% (inactive) in test [8]. For the same molecule, the inhibition of aggregation in test [2] was 23.4% (inactive). The nuclei count in test [2] was 99.8%; in test [3], 119%. Also, the fluorescence slope in test [4] was -0.469 (inactive). Moreover, in test [5], the NADPH fluorescence slope is -0.0001 (inactive). For the same molecule, the slope in test [6] was 0.006 (inactive).

The values are drawn from PubChem BioAssay.
